Hits are enriched below; roughly 6.8% of the tested compounds scored in any of these assays.
KB-V1 cytotox: qHTS assay for MDR1-selective chemotherapeutics: Primary screen using the drug-selected MDR subline cells KB-V1 | Potency, µM (doses to about 46.1 µM), actives largely listed as cytotoxic | KB-V1 MDR cells viability, CellTiter-Glo, 72 h | actives 3.4% (n = 400,000) | AID 1347076, 2019; further: on the % scale 0 is the no-effect control and ±100 the full control effect; nearly all actives have a fitted effect of over 60% in size
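qHTS viability screen in drug-selected KB-V1 MDR cells: 72 h compound treatment at 37 degrees C, ATP luminescence end point.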
KB-3-1 tox: qHTS assay for MDR1-selective chemotherapeutics: Primary screen using the parental adenocarcinoma cell KB-3-1. AID 1347075, 2019. KB-3-1 viability, CellTiter-Glo ATP luminescence, 72 h. actives 1.4% (n = 400,000). Potency, µM (titrated, usually from 46.1 µM), most hits filed as cytotoxic; further: on the % scale 0 is the no-effect control and ±100 the full control effect; nearly all actives have a fitted effect of over 60% in size
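Here the drug-naive KB-3-1 line serves as comparator for MDR sub-line selectivity; cells received compound titrations, 72 h at 37 °C, then CellTiter-Glo readout.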
PINK1 expr mod: A Quantitative High throughput Screen to Identify Chemical Modulators of PINK1 Expression | Potency, µM (titrated, usually from 76.6 µM), without a hit: top-dose activation (PINK1 increase), usual class: activators | PINK1 immunofluorescence, high-content cytometry, 24 h | AID 624263, 2012 | actives 0.2% (n = 410,000); active means well fitted activation curve with a large enough effect; inconclusive means small, poorly fitted or top-dose-only effect; cell line not stated here; further: % of control where 0% means no effect; nearly all actives have a fitted effect of over 65% in size
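Stable cell line, 250 cells/well, 12 h attachment; compounds pinned at 5 concentrations, 24 h; CCCP control. Fixed with nuclear dye, primary antibodies 12 h at 10 degrees C, secondary plus cell stain; laser-scanning cytometer read.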
TSG101-PTAP inh: qHTS Assay for Iinhibitors of HIV-1 Budding by Blocking the Interaction of PTAP/TSG101; Tumor susceptibility gene 101 protein (Homo sapiens), Q99816; Fluorescence polarization, FITC-PTAP peptide / Tsg101 binding; Potency, µM (highest dose often 115 µM), for the others: at the top dose activity change, negative = inhibition, hits mostly inhibitors; 340,000 tested, under 10 active; active means well fitted inhibition curve with a large enough effect in the main read-out, with a control signal flat, not every such curve was filed as active; inconclusive means small, poorly fitted or top-dose-only effect, or effect the other way, or a change in a side signal; inactive means no such curve, though single readings can be large or run the other way; further: % of control where 0% means no effect
Target sequence (Q99816 whole entry, looked up): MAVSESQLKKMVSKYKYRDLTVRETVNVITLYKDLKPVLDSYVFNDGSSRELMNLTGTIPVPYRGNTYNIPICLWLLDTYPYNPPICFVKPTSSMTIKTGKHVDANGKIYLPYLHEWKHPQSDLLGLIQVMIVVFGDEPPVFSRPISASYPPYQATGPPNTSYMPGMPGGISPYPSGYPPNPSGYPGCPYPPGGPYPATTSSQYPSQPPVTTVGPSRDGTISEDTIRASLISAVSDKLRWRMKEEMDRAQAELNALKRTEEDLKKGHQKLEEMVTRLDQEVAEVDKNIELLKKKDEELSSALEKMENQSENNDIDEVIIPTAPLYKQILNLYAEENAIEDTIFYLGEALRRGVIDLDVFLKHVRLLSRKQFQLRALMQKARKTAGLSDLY
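Compounds were pin-transferred onto Tsg101 binding domain (10 uM final) in HEPES pH 7.5 buffer, then FITC-PTAP peptide was added at 50 nM final. After 20 min at RT, polarization reported peptide displacement across a qHTS concentration series.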
SW480 rerep: A quantitative high throughput screen for small molecules that induce DNA re-replication in SW480 colon adenocarcinoma cells; Potency, µM (highest dose often 46.1 µM), for inactives: top-dose re-replication activation, actives largely listed as activators; actives 1.8% (n = 340,000); SW480 DNA re-replication, Hoechst DNA content imaging, 48 h; further: % of control where 0% means no effect; nearly all actives have a fitted effect of over 55% in size
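Per well, 250 cells were exposed to pinned compound for 48 hr. Nuclear DNA was visualised with Hoechst (40 min, 37 C) and total object intensity recorded by fluorescence scanning.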
MCF10A rereplic: A quantitative high throughput screen for small molecules that induce DNA re-replication in MCF 10a normal breast cells; actives 2.9% (n = 350,000); Potency, µM (series often up to 46.1 µM), without a hit: at the highest dose activity, positive = re-replication, hits mostly activators; MCF 10A DNA re-replication, Hoechst nuclear intensity, 48 h; further: % of control where 0% means no effect; nearly all actives have a fitted effect of over 50% in size
* = called active by the depositor; i = inactive; u = inconclusive; x = not tested or not shown; [ ] = remark or other dose. Unless noted, the call rests on the fitted dose curve; in most records, active means well fitted curve in the direction sought with a large enough effect; inconclusive means small, poorly fitted or top-dose-only effect, or another doubt; inactive means no such curve, though single readings can be large; an effect the other way counts as inactive or inconclusive. Potency means the concentration at half of the fitted maximal effect.

SMILES | KB-V1 cytotox | KB-3-1 tox | PINK1 expr mod | TSG101-PTAP inh | SW480 rerep | MCF10A rereplic
CC(C)OCCCn1c(=S)[nH]c2ccc(N3CCOCC3)cc2c1=O | 6.5µM* | u | 4%[38.3 µM] | -3% | 3% | 11%
Cc1noc(C)c1COc1ccc(CC(=O)NCc2ccccc2)cc1 | u | u | 5% | -3% | u | 5.8µM*
COC(=O)c1cc2c(ccn2-c2ccc(F)cc2)n1CC(=O)C(C)(C)C | i | i | 1% | -3% | -2% | -16%
Brc1ccccc1-c1nnc(SCc2nc3ccccc3s2)o1 | i | i | 0% | -4% | 10% | 9.2µM*
O=c1cc(-c2ccc(O)c(O)c2)oc2c1ccc1ccccc12 | i | i | u | 9% | u | u
c1ccc(C2=NN(c3ccccc3)CC2)cc1 | i | i | 1% | -9% | 16µM* | 21µM*
COc1cccc(CN2C(=O)C3(SCC(=O)N3c3ccc(C)c(Cl)c3)c3ccccc32)c1 (centres undefined) | 13µM* | 13µM* | -1% | x | x | x
Cc1nn(Cc2c(F)c(F)c(F)c(F)c2F)c(C)c1NC(=O)c1c(-c2ccccc2)nn(-c2ccccc2)c1C | i | i | u | 1% | 6% | 23µM*
COc1cc2c(C(=O)N3CCN(c4ccccc4C)CC3)c(C)oc2cc1Br | 5.8µM* | u | 4% | -8% | 13% | 12%
CCOC(=O)c1sc2nc(-c3ccccc3)ccc2c1N | i | i | 1% | 0% | u | u
CC(C)(C)c1ccc(C(=O)NCCCN2CCN(CCCNC(=O)c3ccc(C(C)(C)C)cc3)CC2)cc1 | 18µM* | u | -4% | -5% | u | 16µM*
CCOc1ccc(NC(=O)c2ccc3nc(Cc4ccccc4)oc3c2)cc1 | i | i | 4% | x | x | x
Fc1cccc(NC(=S)N2CCn3cccc3C2c2cccnc2)c1 (centres undefined) | u | i | -1% | -2% | 15% | 2%
COc1ccc(C2CC(c3cccc(Cl)c3)=NN2c2ccc(S(N)(=O)=O)cc2)cc1 (centres undefined) | u | u | -1% | -2% | 2.1µM* | 1.3µM*
COc1ccc(-c2ccc(OC)cc2)cc1 | i | i | 0% | 0% | -5% | 17%
CCOc1nc(C#N)nc(N(c2ccccc2)c2ccccc2)n1 | u | u | 0% | x | x | x
COc1ccc2cc(C(=O)C3CCCN(Cc4cnc(C)s4)C3)ccc2c1 (centres undefined) | 9.2µM* | u | -1% | -1% | u | 7%
CC(C)n1c(SCC(=O)c2ccc(F)cc2)nc2c(sc3ccccc32)c1=O | i | i | 0% | x | x | x
COc1cc2c(cc1OC)C(COc1ccc(F)cc1)N(C(=O)c1ccc(S(=O)(=O)N3CCCC3)cc1)CC2 (centres undefined) | i | i | u | x | x | x
CN(Cc1nc2ccccc2c(=O)[nH]1)C(=O)c1cc2c(s1)CCCCC2 | i | i | 0% | -4% | -4% | 27%
CCOC(=O)c1cc(-c2ccccc2)n(-c2cccc(C(=O)N(C)c3ccc(C)cc3)c2)c1C | u | 16µM* | 1% | x | x | x
Cc1ccc(S(=O)(=O)CCC(=O)N2CCc3ccccc32)cc1 | 21µM* | i | 2% | -3% | -20% | -15%
O=C(N/N=C/c1ccc2ncccc2c1)c1cc(-c2cccs2)nc2ccccc12 | u | u | 5% | 0% | 12% | 5.8µM*
O=C(CSc1nnc(-c2ccccc2)c(-c2ccccc2)n1)NCc1ccco1 | 16µM* | u | 0% | -4% | 19% | 18µM*
CCN(CC)CCCNC(=O)c1sc2ncn(CC(=O)Nc3ccc(C)c(Cl)c3)c(=O)c2c1C | i | i | 5% | -8% | 18µM* | -7%
SMILES | KB-V1 cytotox | KB-3-1 tox | PINK1 expr mod | TSG101-PTAP inh | SW480 rerep | MCF10A rereplic
Cc1cccc(N2C(=O)CN(Cc3sccc3C)C2=S)c1 | 23µM* | u | 8% | -3% | 4% | 0%
COc1cc2c(NC3CCN(C)CC3)nc(N3CCCCC3)nc2cc1OCCOCCN1CCCC1 | i | u | -1% | x | x | x
COc1ccc(-c2ccc3c(c2)S(=O)(=O)c2cccc(C(=O)N4CCN(c5ccccn5)CC4)c2C3=O)cc1OC | u | i | -1% | x | x | x
CCOC(=O)c1c(C)[nH]c(C(=O)OCC(O)=C(C#N)c2nc3ccccc3[nH]2)c1C | u | i | 8% | -2% | u | 13µM*
OC1(c2cccnc2)CCN(Cc2ccc3c(c2)CN(Cc2cc4ccccc4s2)CCO3)CC1 | x | x | -1% | x | x | x
C(#Cc1ccccc1)C[N+]1(CC#Cc2ccccc2)CCCCC1 | i | 18µM* | 0% | -3% | -1% | 0%
CCn1c2ccccc2c2cc(NC(=O)COc3ccccc3OC)ccc21 | 6.5µM* | 4.6µM* | u | 1% | 15µM* | 5.8µM*
CCOc1ccccc1NC(=O)Cn1c(=O)nc(-c2ccccc2F)c2cc(Cl)ccc21 | x | x | 4% | x | x | x
Cc1cc(/C=C(/C#N)c2nc3ccccc3[nH]2)c(C)n1-c1cccc([N+](=O)[O-])c1 | u | u | 6% | 0% | 5% | 3%
COc1cc(=O)n2c(c1C(=O)NCc1ccco1)CCN(C(=O)c1ccc(C)c(C)c1)CC2 | x | x | 2% | x | x | x
Cc1ccc(C)c(C(=O)COC(=O)c2cc([N+](=O)[O-])ccc2N2CCOCC2)c1 | i | i | -2% | -9% | 4% | 0%
COC(=O)c1cc(NC(=O)/C=C/c2ccc3c(c2)OCO3)cc(C(=O)OC)c1 | i | i | 12% | -6% | 12% | u
Cc1ccc(C(=O)C2CCN(CC(=O)Nc3ccccc3C)CC2)cc1 | u | i | 1% | -1% | -1% | u
COc1cccc(C2(CC(=O)N3CCCOc4c(cccc4OC)C3)CC(=O)N(C)C2=O)c1 (centres undefined) | x | x | -1% | x | x | x
CC(=O)N1CC=C2C(C#N)=C(N)C(C#N)(C#N)[C@H](c3ccoc3)[C@H]2C1 | i | i | 4%[38.3 µM] | -14% | 7% | 5%
CSCCC(NS(=O)(=O)c1cccc(C(F)(F)F)c1)C(=O)N(C)CCOc1ccc(Cl)cc1 (centres undefined) | u | i | 2% | -3% | 5.8µM* | u
Cc1ccc(CN2[C@H](C)[C@H](c3ccccc3)OCCS2(=O)=O)cc1 | 16µM* | 23µM* | x | x | x | x
